Structures can show the parent of a compound that is named as a salt.
Tests used:
Conditions in all cases: 10 µM; exposure time 6 h
[1] = test system: Danio rerio larvae (5 dpf); test: difference in excitability vs DMSO (percentage points); higher = more excitable than DMSO
Procedure, shortened: (§1)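 Wild-type 5 dpf zebrafish larvae in 96-well plates were given 100 µL egg water containing library compound at 10 µM final for 6 h. After 3 h of exposure, plates at 28.5 ℃ were photographed every 6 s during a 3-h programme of moving lines and 100 ms, 400Hz tones. Z-LaP Tracker (a DeepLabCut model) quantified each behaviour, averaged over 48 larvae per compound. Values are the compound mean minus the DMSO-vehicle control, in percentage points.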

[2] = test system: Danio rerio larvae (5 dpf); test: difference in startle response vs DMSO (percentage points); higher = stronger startle than DMSO
Procedure, shortened: as §1

[3] = test system: Danio rerio larvae (5 dpf); test: difference in activity during first hour vs DMSO (percentage points); higher = more activity than DMSO
Procedure, shortened: as §1

[4] = test system: Danio rerio larvae (5 dpf); test: difference in habituation to acoustic stimuli vs DMSO (percentage points); higher = more habituation than DMSO
Procedure, shortened: as §1

[5] = test system: Danio rerio larvae (5 dpf); test: difference in combined optomotor response to red, green and blue moving lines vs DMSO (percentage points); higher = stronger optomotor response than DMSO
Procedure, shortened: as §1

SMILES	difference in excitability [1]	difference in startle response [2]	difference in activity during first hour [3]	difference in habituation to acoustic stimuli [4]	difference [5]
CC(C)NCC(O)c1ccc(O)c(O)c1 (stereo not given) [Isoproterenol (hydrochloride)]	-11.9	-6.4	45.9	1.72	6.58
CC=CC1=C(C(=O)O)N2C(=O)[C@@H](NC(=O)[C@H](N)c3ccc(O)cc3)[C@H]2SC1 [Cefprozil]	11.3	-8.07	1.23	4.8	-4.03
O=C1c2c(O)ccc(O)c2C(=O)c2c(NCCNCCO)ccc(NCCNCCO)c21 [Mitoxantrone (hydrochloride)]	8.92	-11.2	-16.2	-16	-15.4
Cc1onc(-c2c(Cl)cccc2Cl)c1C(=O)N[C@@H]1C(=O)N2[C@@H]1SC(C)(C)[C@@H]2C(=O)O [Dicloxacillin (sodium salt hydrate)]	9.09	-2.02	8.63	-4	0.484
CC(C)NCC(O)COc1ccc(CC(N)=O)cc1 (racemic) [(±)-Atenolol]	3.98	-0.206	8.47	1.78	1.82
CCCCCCCC/C=C\CCCCCCCC(=O)NCCO [Oleoyl Ethanolamide]	3.95	1.17	2.47	-3.04	-0.503
CC[C@H](C)C(=O)O[C@H]1C[C@H](O)C=C2C=C[C@H](C)[C@H](CC[C@@H](O)C[C@@H](O)CC(=O)O)[C@H]21 [Pravastatin (sodium salt)]	1.5	5.8	9.55	-2.28	1.82
CN(Cc1cnc2nc(N)nc(N)c2n1)c1ccc(C(=O)N[C@@H](CCC(=O)O)C(=O)O)cc1 [Methotrexate (hydrate)]	9.03	7.54	-9.02	-0.271	3.11
Cc1ccc(-c2cc(C(F)(F)F)nn2-c2ccc(S(N)(=O)=O)cc2)cc1 [Celecoxib]	6.16	-9.06	2.67	-10.4	-6.28
CNC(=O)c1cc(Oc2ccc(NC(=O)Nc3ccc(Cl)c(C(F)(F)F)c3)cc2)ccn1 [Sorafenib]	19.5	-6.25	-3.15	-3.01	-2.71
NC[C@H]1CC[C@H](C(=O)O)CC1 [Tranexamic Acid]	6.95	8.18	13.1	1.19	10.9
CC[C@H](C)[C@@H]1NC(=O)[C@H](Cc2ccc(O)cc2)NC(=O)[C@@H](N)CSSC[C@@H](C(=O)N2CCC[C@H]2C(=O)N[C@@H](CC(C)C)C(=O)NCC(N)=O)NC(=O)[C@H](CC(N)=O)NC(=O)[C@H](CCC(N)=O)NC1=O [Oxytocin (acetate)]	-2.14	1	-5.61	2.03	4.29
CCCCCOc1ccc(-c2cc(-c3ccc(C(=O)N[C@H]4C[C@@H](O)[C@@H](O)NC(=O)[C@@H]5[C@@H](O)[C@@H](C)CN5C(=O)[C@H]([C@H](O)CC(N)=O)NC(=O)[C@H]([C@H](O)[C@@H](O)c5ccc(O)c(OS(=O)(=O)O)c5)NC(=O)[C@@H]5C[C@@H](O)CN5C(=O)[C@H]([C@@H](C)O)NC4=O)cc3)no2)cc1 [Micafungin (sodium salt)]	-4.69	-8.33	19.8	-1.44	-1.06
CCN(CC)C(=O)[C@@]1(c2ccccc2)C[C@H]1CN [Levomilnacipran (hydrochloride)]	9.82	0.949	-23	-1.84	-14.2
O=C(O)c1cc(-c2ccc(F)cc2F)ccc1O [Diflunisal]	1.22	5.89	15.2	-3.92	6.8
CC(C)(C#N)c1cc(Cn2cncn2)cc(C(C)(C)C#N)c1 [Anastrozole]	1.93	-2.98	-4.84	-5.36	7.09
CC1(C)S[C@@H]2[C@H](NC(=O)[C@H](N)c3ccc(O)cc3)C(=O)N2[C@H]1C(=O)O [Amoxicillin (hydrate)]	2.37	8.42	13.1	5.1	8.79
CN(C)CCC=C1c2ccccc2CCc2ccccc21 [Amitriptyline (hydrochloride)]	2.65	5.98	-3.87	-14.7	-8.17
CCc1nc(N)nc(N)c1-c1ccc(Cl)cc1 [Pyrimethamine]	12.2	1.26	9.34	-3.84	5.09
CC1(C)O[C@@H]2C[C@H]3[C@@H]4C[C@H](F)C5=CC(=O)C=C[C@]5(C)[C@H]4[C@@H](O)C[C@]3(C)[C@]2(C(=O)CO)O1 [Flunisolide]	4.3	-3.48	6.73	1.9	3.28
O=C(O)C[C@H](O)C[C@H](O)/C=C/c1c(C2CC2)nc2ccccc2c1-c1ccc(F)cc1 [Pitavastatin (calcium salt)]	10.2	-3.29	4.76	-3.94	13.1
O=C(Nc1c(Cl)cncc1Cl)c1ccc(OC(F)F)c(OCC2CC2)c1 [Roflumilast]	18.7	-2.74	-14.9	-8.84	-5.57
CC(C)(C)NC[C@H](O)COc1nsnc1N1CCOCC1 [Timolol (maleate)]	6.66	-3.72	0.276	-0.906	6.47

SMILES	difference in excitability [1]	difference in startle response [2]	difference in activity during first hour [3]	difference in habituation to acoustic stimuli [4]	difference [5]
Cc1cn([C@H]2C=C[C@@H](CO)O2)c(=O)[nH]c1=O [Stavudine]	7.17	-2.71	-1.82	5.47	4.85
C=C[C@H]1CN2CC[C@H]1C[C@H]2[C@H](O)c1ccnc2ccc(OC)cc12 [Quinine]	11.3	10.1	-2.96	0.181	-0.242
O=C1CC2(CCCC2)CC(=O)N1CCCCN1CCN(c2ncccn2)CC1 [Buspirone (hydrochloride)]	24.5	1.48	-8.4	4.59	0.171
C#C[C@]1(O)CC[C@H]2[C@@H]3CCC4=CC(=O)CC[C@@H]4[C@H]3CC[C@@]21CC [Levonorgestrel]	2.02	-3.01	-12.7	-0.397	3.05
CC(=O)Oc1cc2c(s1)CCN(C(C(=O)C1CC1)c1ccccc1F)C2 (stereo not given) [Prasugrel]	-1.17	0.187	-0.362	8.33	9.86
O=C1[C@H](CC[C@H](O)c2ccc(F)cc2)[C@@H](c2ccc(O)cc2)N1c1ccc(F)cc1 [Ezetimibe]	3.43	3.17	-1.12	-7.52	7.17
CCCN(CCc1cccs1)[C@H]1CCc2c(O)cccc2C1 [Rotigotine]	20.1	-3.78	-23.8	-14.4	-15.9
Cc1ccccc1C(=O)Nc1ccc(C(=O)N2CCCC(O)c3cc(Cl)ccc32)c(C)c1 (stereo not given) [Tolvaptan]	11	1.76	15.8	-0.912	5.47
CCCNCC(O)COc1ccccc1C(=O)CCc1ccccc1 (stereo not given) [Propafenone (hydrochloride)]	14.4	-3.28	8.84	0.424	6.51
CC(N)C12CC3CC(CC(C3)C1)C2 (stereo not given) [Rimantadine (hydrochloride)]	3.64	-0.673	-3.58	3.17	-3.34
COc1ccc(-n2nc(C(N)=O)c3c2C(=O)N(c2ccc(N4CCCCC4=O)cc2)CC3)cc1 [Apixaban]	-0.692	-6.58	1.99	4.29	10.4
CS(=O)(=O)CCNCc1ccc(-c2ccc3ncnc(Nc4ccc(OCc5cccc(F)c5)c(Cl)c4)c3c2)o1 [Lapatinib]	-0.459	0.335	-8.64	-0.929	1.37
CCOC(=O)[C@H](CCc1ccccc1)N[C@@H](C)C(=O)N1Cc2ccccc2C[C@H]1C(=O)O [Quinapril (hydrochloride)]	-1.99	-2.06	12.4	-0.155	2.4
Cn1ccnc1S [Methimazole]	-1.48	3.48	-0.609	0.155	3.45
NC[C@H]1O[C@H](O[C@H]2[C@H](O)[C@@H](O[C@H]3O[C@H](CO)[C@@H](O)[C@H](N)[C@H]3O)[C@H](N)C[C@@H]2N)[C@H](N)C[C@@H]1O [Tobramycin]	25.5	-1.65	-2.18	4.43	-2.09
CCOC(=O)C1=C(COCCN)NC(C)=C(C(=O)OC)C1c1ccccc1Cl (stereo not given) [Amlodipine]	4.37	-5.58	1.69	0.668	7.23
CN(C)CCOC(C)(c1ccccc1)c1ccccn1 (stereo not given) [Doxylamine (succinate)]	0.347	-2.91	6.73	5.01	9.42
CN[C@H](CC(C)C)C(=O)N[C@H]1C(=O)N[C@@H](CC(N)=O)C(=O)N[C@H]2C(=O)N[C@H]3C(=O)N[C@H](C(=O)N[C@H](C(=O)O)c4cc(O)cc(O)c4-c4cc3ccc4O)[C@H](O)c3ccc(c(Cl)c3)Oc3cc2cc(c3O[C@@H]2O[C@H](CO)[C@@H](O)[C@H](O)[C@H]2O[C@H]2C[C@](C)(N)[C@H](O)[C@H](C)O2)Oc2ccc(cc2Cl)[C@H]1O [Vancomycin (hydrochloride)]	-0.532	-0.846	1.02	-1.36	9.98
COc1cc([C@@H]2c3cc4c(cc3[C@@H](O[C@@H]3O[C@@H]5CO[C@@H](C)O[C@H]5[C@H](O)[C@H]3O)[C@H]3COC(=O)[C@H]23)OCO4)cc(OC)c1O [Etoposide]	-3.42	2.1	-5.75	2.55	-5.33
CNC[C@H](O)c1ccc(O)c(O)c1 (racemic) [(±)-Epinephrine (hydrochloride)]	-0.953	-6	37.7	-7.58	4.53
C=C(c1ccc(C(=O)O)cc1)c1cc2c(cc1C)C(C)(C)CCC2(C)C [Bexarotene]	7.21	1.4	-13.5	-4.93	-11
c1ccc2c(CC3=NCCN3)cccc2c1 [Naphazoline (hydrochloride)]	10.4	-5.95	0.867	-2.18	-3.73
CN1C(=O)CC(C)(c2ccccc2)C1=O (stereo not given) [Methsuximide]	-3.21	8.76	7.45	4.76	10.3

Reference: the supplement of paper PMC10515830
